# From PubChem BioAssay (Tox21)
# Records with an inconclusive call do not appear. Where a call stands in place of a potency, no number is given. Activity calls are given as the source filed them. Calls come from the whole dose curve; as a rule, active = well fitted activation curve with a large enough effect in the repeat runs; inconclusive = weak or mixed curves; inactive = no such curve, though single readings can be large or run the other way.
# Assay: qHTS assay to identify small molecule agonists of the estrogen related receptor (ERR) signaling pathway (AID 1224820)
# Details: ERR reporter cell line, luciferase agonist mode; series mostly up to 46.1 µM
# Text: National Center for Advancing Translational Sciences [NCATS]
# NIH Chemical Genomics Center [NCGC]
# U.S. Environmental Protection Agency [EPA]
# National Institutes of Environmental Health Sciences [NIEHS]
# National Toxicology Program [NTP]
# Estrogen related receptors (ERRs), the first orphan nuclear receptors discovered, play an important role in the control of cellular energy metabolism. ERRs are required for high-energy production in response to the environmental challenges. ERR-alpha was also identified as an adverse marker for breast cancer progression; ERR-alpha-positive tumors have a poor prognosis. To screen and to identify environmental compounds that perturb the ERR signaling pathways could provide valuable information for potential therapeutic or preventive measures in the treatment of metabolic disease. For identifying ERR agonists, ERR cell line (provided by NTP) has been used to screen LOPAC library.
# The ERR cells were dispensed at 2,000 cells/5 ul/well in 1536-well white plates using a Multidrop dispenser. After the assay plates were incubated at a 37 C/5% CO2 incubator for 6 hours, 23 nL of compounds dissolved in DMSO, positive and negative controls or DMSO only was transferred to the assay plate by a pin tool. The plates were incubated at 37 C for 18 hours. 4 ul/well of One-Glo reagent was added into the assay plates using a Flying Reagent Dispenser. After 30 min incubation at room temperature, the luminescence intensity in the plates was measured using a ViewLux plate reader.
row,SMILES,Potency
1,Nc1nc(Nc2ccccc2)nc2c1ncn2[C@@H]1O[C@H](CO)C(O)[C@H]1O (stereo not given in full),inactive
2,Cc1ccc(S(=O)(=O)N[C@@H](Cc2ccccc2)C(=O)CCl)cc1,inactive
3,CC[n+]1c(/C=C/C=C2/N(C)c3ccccc3C2(C)C)sc2ccccc21,inactive
4,NC(Cc1cccc(-c2ccccc2CP(=O)(O)O)c1)C(=O)O (stereo not given),inactive
5,CN1CCc2cccc3c2C1Cc1ccc(O)c(O)c1-3 (stereo not given),inactive
6,Nc1ccc(N2C(=O)c3ccccc3C2=O)c(Cl)c1,inactive
7,N[C@@H](Cc1cnc[nH]1)C(=O)O,inactive
8,C#CC(N)CCC(=O)O (stereo not given),inactive
9,NC(=O)CNCCC(c1ccccc1)c1ccccc1,inactive
10,Cc1cc(NC2CCCCC2)nc(-n2nc(C)cc2C)n1,inactive
11,CCCN(CCc1ccccc1)C1CCc2c(O)cccc2C1 (stereo not given),inactive
12,CO/N=C(\C(=O)N[C@@H]1C(=O)N2C(C(=O)O)=C(COC(C)=O)CS[C@H]12)c1csc(N)n1 (stereo in doubt),inactive
13,CC(=O)N[C@@H](Cc1c[nH]c2ccccc12)C(=O)OCc1cc(C(F)(F)F)cc(C(F)(F)F)c1,inactive
14,CCCC(=O)c1cc(O)c(O)cc1O,inactive
15,CC(=O)SCC[N+](C)(C)C,inactive
16,CCOC(=O)[C@H](CCc1ccccc1)N[C@@H](C)C(=O)N1[C@H](C(=O)O)C[C@H]2CCCC[C@@H]21,inactive
17,COc1cc(C(O)CO)ccc1OS(=O)(=O)O (stereo not given),inactive
18,CN[C@H](CC(C)C)C(=O)N[C@H]1C(=O)N[C@@H](CC(N)=O)C(=O)N[C@H]2C(=O)N[C@H]3C(=O)N[C@H](C(=O)N[C@H](C(=O)O)c4cc(O)cc(O)c4-c4cc3ccc4O)[C@H](O)c3ccc(c(Cl)c3)Oc3cc2cc(c3O[C@@H]2O[C@H](CO)[C@@H](O)[C@H](O)[C@H]2O[C@H]2C[C@](C)(N)[C@H](O)[C@H](C)O2)Oc2ccc(cc2Cl)[C@H]1O,inactive
19,CCN(CC)CCCCNc1ncc2cc(-c3c(Cl)cccc3Cl)c(NC(=O)NC(C)(C)C)nc2n1,inactive
20,Clc1ccc2c(c1)N=C(N1CCNCC1)c1ccccc1N2,inactive

row,SMILES,Potency
1,CCC(=O)N1CCN(C(=O)c2ccccc2)CC1,inactive
2,CNC(=O)[C@H]1O[C@@H](n2cnc3c(NCc4ccc(N)cc4)ncnc32)[C@H](O)C1O (stereo not given in full),inactive
3,CCOC(=O)C(C)Oc1cccc2c(=O)n(CC(=O)Nc3ccc4c(c3)OCCO4)ccc12 (stereo not given),inactive
4,CN(C)c1nc(N)c(C(=O)N=C(N)N)nc1Cl,inactive
5,CC[C@H]1OC(=O)[C@H](C)[C@@H](O[C@H]2C[C@@](C)(OC)[C@@H](O)[C@H](C)O2)[C@H](C)[C@@H](O[C@@H]2O[C@H](C)C[C@H](NC)[C@H]2O)[C@](C)(O)C[C@@H](C)CN(C)[C@H](C)[C@@H](O)[C@]1(C)O,inactive
6,CCN(CC)CCn1c(=O)c(Cc2ccc(OC)cc2)nc2ccccc21,inactive
7,N=C(N)c1ccc(OCCCCCOc2ccc(C(=N)N)cc2)cc1 (tested in a mixture with another compound),inactive
8,Cn1c(=O)c(-c2c(Cl)cccc2Cl)cc2cnc(Nc3ccc(N4CCOCC4)cc3)nc21,inactive
9,Nc1ccc2c3c(cccc13)C(=O)NC2=O,inactive
10,O=C(NOCC1CC1)c1cc(Br)c(F)c(F)c1Nc1ccc(I)cc1Cl,inactive
11,N#C/C(=C\c1ccc(O)c(O)c1)C(=O)c1ccc(O)c(O)c1,inactive
12,CC1CCN=C(N)S1 (stereo not given),inactive
13,O=[N+]([O-])c1cccc2cn[nH]c12,inactive
14,COc1cc(SC)ccc1C(=O)N1CCC(Cc2ccccc2)CC1,inactive
15,COc1ccccc1N1CCN(CCN(C(=O)C2CCCCC2)c2ccccn2)CC1,inactive
16,CSc1ccccc1N1CCN(CCCCCC(=O)NC2CCCc3ccccc32)CC1 (stereo not given),inactive
17,N[C@@H](CCC(=O)N[C@H](CSN=O)C(=O)NCC(=O)O)C(=O)O,inactive
18,O=C(O)CCC(=O)N1CCCC1C(=O)O (stereo not given),inactive
19,CCN(CC)CCOC(=O)c1cc(Cl)c(N)cc1OC,inactive
20,NC(=S)c1ccc[n+]([C@@H]2O[C@@H](COP(=O)([O-])OP(=O)(O)OC[C@H]3O[C@@H](n4cnc5c(N)ncnc54)[C@H](OP(=O)(O)O)C3O)C(O)C2O)c1 (stereo not given in full),inactive
